Assay [1] can be described thus: BSK_3C_VCAM1: BioMAP Diversity Plus: 3C Assay for Vascular cell adhesion molecule 1 (VCAM1) Biomarker Activity (AID 2282999). The following applies: BioMAP 3C HUVEC, VCAM1 ELISA, cytokine-stimulated; actives raise or lower the signal. The method, boiled down:
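Endothelial cells from human umbilical vein are treated with test chemical. At 24 h, VCAM-1 is measured by ELISA, and responses in either direction are fitted relative to DMSO.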
(An ELISA detects its analyte on a solid surface through an enzyme-linked reagent.)

The nature of assay [2]: BSK_3C_Proliferation: Cell Proliferation Assessment in the BioMAP Diversity Plus: 3C Assay (AID 2283006).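 As to AC50: potency may reflect either rise or fall in cell number versus DMSO.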 The following applies: primary human endothelial cells (HUVEC). A digest of the protocol: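 Proliferation of human vascular endothelial primary cells after 48 h dosing, quantified as SRB-stained protein at 560 nm relative to DMSO.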
Assay [3] is described as follows: BSK_3C_Vis: BioMAP Diversity Plus: 3C Assay for Morphology Visualization (AID 2283025).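 Also: fitted both ways so gain or loss versus DMSO counts.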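 As to AC50: light microscopy image of cell morphology used as background control.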 The following applies: primary human endothelial cells (HUVEC). A digest of the protocol: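 Endothelial cells from human umbilical vein were treated with test chemicals for 24 h and inspected by light microscopy for changes in cell conformation.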
The nature of assay [4]: BSK_BE3C_SRB: Viability Assessment in the BioMAP Diversity Plus: BE3C Assay (AID 2283028). The following applies: primary human bronchial epithelial cells. A digest of the protocol:
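SRB total-protein staining (0.1%, after TCA fixation) of chemically dosed human bronchial epithelial primary cells at 24 h; DMSO serves as the negative control for bidirectional curve fitting.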

Read-out in assay [5]: Thrombomodulin, THBD (gene 7056)
Briefly: BSK_3C_Thrombomodulin: BioMAP Diversity Plus: 3C Assay for Thrombomodulin Biomarker Activity (AID 2283029). The following applies: primary human endothelial cells (HUVEC); actives raise or lower the signal. The method, boiled down:
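Thrombomodulin ELISA, human primary HUVEC, 24 h post-dose; data fitted in both directions relative to DMSO.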

Read-out in assay [6]: Vascular cell adhesion molecule 1 (VCAM1), VCAM1 (gene 7412)
Briefly: BSK_4H_VCAM1: BioMAP Diversity Plus: 4H Assay for Vascular cell adhesion molecule 1 (VCAM1) Biomarker Activity (AID 2283033).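 As to outcome: cell-surface VCAM-1 protein measured by ELISA.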 The following applies: primary human endothelial cells (HUVEC); actives raise or lower the signal. The method, boiled down: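 Endpoint derived from bidirectional fitting against DMSO controls of VCAM-1 ELISA signal in umbilical vein endothelial cells sampled at 24 h following treatment.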

Read-out in assay [7]: Interferon-gamma inducible Protein 10 (IP10), CXCL10 (gene 3627)
The assay can be described thus: BSK_BE3C_IP10: BioMAP Diversity Plus: BE3C Assay for Interferon-gamma inducible Protein 10 (IP10) Biomarker Activity (AID 2283034). The following applies: primary human bronchial epithelial cells; actives raise or lower the signal. A digest of the protocol:
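Using primary human bronchial epithelial cultures, the assay captures IP-10 by ELISA one day (24 h) after exposure. Parallel SRB staining of total protein flags overt cytotoxicity. Fits run bidirectionally relative to DMSO.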

Read-out in assay [8]: Urokinase-type plasminogen activator receptor (uPAR), PLAUR (gene 5329)
Briefly: BSK_BE3C_uPAR: BioMAP Diversity Plus: BE3C Assay for Urokinase-type plasminogen activator receptor (uPAR) Biomarker Activity (AID 2283039).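 As to outcome: uPAR protein level measured by ELISA on the cells; cells exposed to compound for one day before measurement.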 The following applies: primary human bronchial epithelial cells; actives raise or lower the signal. The method, boiled down:
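A uPAR ELISA serves as the readout, taken 24 h after treating primary human bronchial epithelial cells. Responses in either direction are fitted against DMSO, which defines baseline activity.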

Read-out in assay [9]: Interleukin-6 (IL6), IL6 (gene 3569)
The assay can be described thus: BSK_CASM3C_IL6: BioMAP Diversity Plus: CASM3C Assay for Interleukin-6 (IL6) Biomarker Activity for (AID 2283040). The following applies: primary human coronary artery smooth muscle cells; actives raise or lower the signal.

Read-out in assay [10]: E-selectin (Homo sapiens) (UniProt P16581)
Briefly: BSK_LPS_Eselectin: BioMAP Diversity Plus: LPS Assay for Eselectin Biomarker Activity (AID 2283077). The following applies: primary human HUVEC with PBMC; actives raise or lower the signal. The method, boiled down:
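Dose chemical onto LPS-driven HUVEC/PBMC co-culture; after 24 h, run ELISA for E-selectin; fit up- and down-going responses relative to DMSO control.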

Read-out in assay [11]: Interleukin-8 (IL8), CXCL8 (gene 3576)
Briefly: BSK_LPS_IL8: BioMAP Diversity Plus: LPS Assay for Interleukin-8 (IL8) Biomarker Activity (AID 2283078). The following applies: primary human HUVEC with PBMC; actives raise or lower the signal. The method, boiled down: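 In this LPS system, chemical-treated human umbilical vein endothelium/PBMC co-cultures were harvested at 24 h for IL-8 ELISA.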

Read-out in assay [12]: Interleukin-1 alpha (IL1a), IL1A (gene 3552)
Briefly: BSK_LPS_IL1a: BioMAP Diversity Plus: LPS Assay for Interleukin-1 alpha (IL1a) Biomarker Activity (AID 2283080). The following applies: primary human HUVEC with PBMC; actives raise or lower the signal. A digest of the protocol:
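Primary human HUVEC and PBMC co-culture stimulated with LPS is dosed and harvested at 24 h. Both increases and decreases in ELISA-measured IL-1a are scored relative to DMSO.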

Assay [13] in a line: BSK_LPS_PGE2: BioMAP Diversity Plus: LPS Assay for Prostaglandin E2 (PGE2) Biomarker Activity (AID 2283082).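 As to AC50: secreted prostaglandin E2 measured by ELISA in LPS-stimulated co-culture.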 The following applies: primary human HUVEC with PBMC; actives raise or lower the signal. A digest of the protocol:
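Endpoint derived from bidirectional curve fitting versus DMSO of ELISA-measured PGE2 in LPS-stimulated human primary vascular co-culture (HUVEC with PBMC) harvested at 24 h.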

Read-out in assay [14]: Tumor necrosis factor (Homo sapiens) (UniProt P01375)
Briefly: BSK_LPS_TNFa: BioMAP Diversity Plus: LPS Assay for Tumour Necrosis Factor alpha (TNFa) Biomarker Activity (AID 2283085). The following applies: primary human HUVEC with PBMC; actives raise or lower the signal. A digest of the protocol:
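Primary human vascular co-culture of HUVEC and PBMC; TNFa ELISA 24 h after treatment, analysed as increase or decrease relative to DMSO control.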

Read-out in the next assay: CD38, CD38 (gene 952)
Briefly: BSK_SAg_CD38: BioMAP Diversity Plus: SAg Assay for CD38 Biomarker Activity (AID 2283087). The following applies: primary human HUVEC with PBMC; actives raise or lower the signal. The method, boiled down: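 Fluorescence ELISA of cell-surface CD38 served as the read-out, with either increase or decrease fitted against DMSO controls. Cells were a human umbilical vein endothelium plus PBMC co-culture under SEB/TSST-1 stimulation, measured 24 h after dosing.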

Read-out in the next assay: CD69, CD69 (gene 969)
Briefly: BSK_SAg_CD69: BioMAP Diversity Plus: SAg Assay for CD69 Biomarker Activity (AID 2283089).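 As to AC50: cell surface CD69 protein quantified by ELISA with fluorescence detection.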 The following applies: primary human HUVEC with PBMC; actives raise or lower the signal. A digest of the protocol: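 HUVEC co-cultured with PBMC were dosed with chemical, and CD69 was measured by ELISA with fluorescence read-out 24 h later. Bidirectional curve fitting used DMSO as negative control and activity baseline.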

Read-out in assay [15]: Monocyte Chemoattractant Protein-1 (MCP1), CCL2 (gene 6347)
The assay can be described thus: BSK_SAg_MCP1: BioMAP Diversity Plus: SAg Assay for Monocyte Chemoattractant Protein-1 (MCP1) Biomarker Activity (AID 2283090). The following applies: primary human HUVEC with PBMC; actives raise or lower the signal. A digest of the protocol:
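MCP-1 levels in the endothelial–PBMC SAg co-culture were quantified by ELISA at 24 h post-dosing; both increases and decreases versus DMSO scored. Cytotoxicity monitored by SRB total protein in parallel cultures.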

Read-out in assay [16]: Monokine induced gamma interferon (MIG), CXCL9 (gene 4283)
Briefly: BSK_SAg_MIG: BioMAP Diversity Plus: SAg Assay for Monokine induced gamma interferon (MIG) Biomarker Activity (AID 2283092). The following applies: primary human HUVEC with PBMC; actives raise or lower the signal. A digest of the protocol:
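HUVEC plus human PBMC co-culture, chemicals dosed and MIG (CXCL9) quantified by ELISA at 24 h. Bidirectional curve fitting against DMSO as negative control and baseline, so both gain and loss of signal count as activity.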

Assay [17] in a line: BSK_SAg_PBMCCytotoxicity: PBMC Cytotoxicity Assessment in the BioMAP Diversity Plus: SAg Assay (AID 2283093).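 Also: PBMC viability measured as Alamar Blue reduction fluorescence at 546/580 nm; fitted both ways against DMSO so a hit may be loss or gain of signal.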 The following applies: primary human HUVEC with PBMC. A digest of the protocol: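 Compound added to 75,000 PBMC/well for 1 h; SEB and TSST-1 then added at 20 ng/mL final each; 90 h incubation; Alamar Blue 6 h; read 546/580 nm ex/em. Activity fitted bidirectionally relative to DMSO baseline.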

Assay [18] is described as follows: BSK_SAg_Proliferation: Cell Proliferation Assessment in the BioMAP Diversity Plus: SAg Assay (AID 2283095).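 Also: relative cell number as total protein by SRB absorbance in sub-confluent culture.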 The following applies: primary human HUVEC with PBMC. A digest of the protocol: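 Readout is SRB-stained protein (560 nm) in a primary human HUVEC and PBMC co-culture; sub-confluent cultures are read at 96 h. Activity is fitted bidirectionally using DMSO as baseline.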

The source made the active and inactive calls. The calls were made as follows: active = hit-call score of the fitted dose curve at least 0.9, where 1 is the maximum; inactive = score below 0.9.

Chain of E-selectin (Homo sapiens) (P16581 whole entry, looked up): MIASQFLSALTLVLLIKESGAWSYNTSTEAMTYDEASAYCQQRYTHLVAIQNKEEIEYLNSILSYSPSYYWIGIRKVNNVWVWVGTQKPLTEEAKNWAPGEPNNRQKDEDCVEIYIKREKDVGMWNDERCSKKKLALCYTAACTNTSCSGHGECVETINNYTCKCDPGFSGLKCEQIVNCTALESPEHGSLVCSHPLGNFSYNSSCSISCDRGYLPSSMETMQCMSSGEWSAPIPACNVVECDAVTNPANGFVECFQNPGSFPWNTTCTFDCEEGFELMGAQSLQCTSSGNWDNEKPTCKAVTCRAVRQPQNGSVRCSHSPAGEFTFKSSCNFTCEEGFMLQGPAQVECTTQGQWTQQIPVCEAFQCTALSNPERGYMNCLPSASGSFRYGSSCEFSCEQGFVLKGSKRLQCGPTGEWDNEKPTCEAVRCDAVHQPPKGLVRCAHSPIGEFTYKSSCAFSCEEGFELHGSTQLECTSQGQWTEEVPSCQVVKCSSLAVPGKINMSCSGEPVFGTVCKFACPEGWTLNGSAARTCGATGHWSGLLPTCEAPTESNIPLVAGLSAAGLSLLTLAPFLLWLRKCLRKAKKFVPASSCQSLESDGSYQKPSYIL
Chain of Tumor necrosis factor (Homo sapiens) (P01375 whole entry, looked up): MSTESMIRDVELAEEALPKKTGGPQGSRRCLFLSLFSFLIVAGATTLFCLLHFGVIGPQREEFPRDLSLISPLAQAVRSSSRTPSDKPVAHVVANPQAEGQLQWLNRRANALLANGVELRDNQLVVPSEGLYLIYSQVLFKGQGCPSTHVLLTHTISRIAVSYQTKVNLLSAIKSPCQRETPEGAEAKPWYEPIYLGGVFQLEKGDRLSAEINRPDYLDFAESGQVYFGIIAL

`CC(C)COP(=O)(OCC(C)C)OCC(C)C`: the result in assay [1], in [2], in [3], in assay [4], in assay [5] and in assay [6] was inactive. Besides, the result in [7], in assay [8], in assay [9], in assay [10], in assay [11] and in assay [12] was inactive. Also, the outcome is “inactive” in assay [13]; “inactive” in [14]; “inactive” with CD38, CD38 (gene 952); “inactive” with CD69, CD69 (gene 969); “inactive” in assay [15]; “inactive” in [16]. The outcome in [17] and in assay [18] was inactive.
What is called AC50 is the concentration giving half of the maximal activity seen. With `C=CC(=O)OCC(CC)CCCC` (stereo not given), the AC50 was 20 µM (active) in assay [1], 27.6 µM (active) in assay [2], 3.97 µM (active) in assay [5] and 0.159 µM (active) in assay [6]. The result in assay [3], in assay [4], in assay [7], in [8], in assay [9] and in assay [10] was inactive. Besides, the outcome in assay [11] is “inactive”; in [12], “inactive”; in [13], “inactive”; in assay [14] it was “inactive”; with CD38, CD38 (gene 952), “inactive”; with CD69, CD69 (gene 969), “inactive”. Also, the result in assay [15], in assay [16], in assay [17] and in assay [18] was inactive.
Turning to `O=c1c2ccccc2c(=O)c2c1cc(Cl)c1[nH]c3c([nH]c12)c(Cl)cc1c(=O)c2ccccc2c(=O)c13`, the result in assay [1], in [2], in assay [3], in [4], in assay [5] and in assay [6] was inactive. Also, the outcome in assay [7], in [8], in assay [9], in assay [10], in assay [11] and in [12] was inactive. Moreover, the outcome in assay [13] was “inactive”; in [14], “inactive”; in the assay with CD38, CD38 (gene 952), “inactive”; with CD69, CD69 (gene 969), “inactive”; in assay [15], “inactive”; in [16], “inactive”. The outcome in assay [17] and in [18] was inactive.
In the case of `Cc1ccc(OP(=O)(Oc2ccc(C)cc2)Oc2ccc(C)cc2)cc1` (tested in a mixture with another compound), the outcome in assay [1], in assay [4], in assay [6], in assay [7], in [9] and in [10] was inactive. The outcome in [13], in assay [14], in assay [16] and in [17] was inactive. Further, the AC50 in assay [2] is 7.47 µM (active); in assay [3], 37.5 µM (active); in assay [5] it was 3.59 µM (active); in [8], 4.16 µM (active); in assay [11], 11.8 µM (active); in assay [12] it was 4.74 µM (active). In addition, the half-maximal activity concentration (AC50) is 20 µM (active) with CD38, CD38 (gene 952); 9.8 µM (active) with CD69, CD69 (gene 969); 20 µM (active) in assay [15]; 9.42 µM (active) in [18].
In the case of `N#CCCCCC#N`, the result in assay [1], in [2], in assay [3], in assay [4], in [5] and in [6] was inactive. Besides, the outcome in [7], in assay [8], in assay [9], in assay [10], in assay [11] and in assay [12] was inactive. Further, the outcome was “inactive” in assay [13]; “inactive” in assay [14]; “inactive” in the assay with CD38, CD38 (gene 952); “inactive” with CD69, CD69 (gene 969); “inactive” in assay [15]; “inactive” in [16]. Also, the outcome in assay [17] and in [18] was inactive.
As to `CNC(=O)Oc1cc(C)c(SC)c(C)c1`, the concentration at half-maximal activity (AC50) is 20 µM (active) in assay [1], 13 µM (active) in [2], 20 µM (active) in assay [6] and 11.8 µM (active) in assay [13]. Further, the result in [3], in [4], in assay [5], in assay [7], in assay [8] and in assay [9] was inactive. Moreover, the outcome in [10] was “inactive”; in [11], “inactive”; in assay [12], “inactive”; in assay [14], “inactive”; with CD38, CD38 (gene 952), “inactive”; with CD69, CD69 (gene 969) it was “inactive”. Moreover, the outcome in [15], in assay [16], in assay [17] and in [18] was inactive.

The values above are taken from PubChem BioAssay (EPA / NIEHS).
